For eleven molecules, growth results are on record in PubChem BioAssay (NCI).

Test systems include SK-MEL-2 melanoma; EKVX NSCLC; SN12C renal; UO-31 renal; TK-10 renal; CAKI-1 renal; A498 renal; CCRF-CEM leukemia; MOLT-4 leukemia.
What all share (test): NCI-60 one-dose screen, 48 h (100 = growth as untreated, 0 = no growth, -100 = all killed)
A further test relates to ACHN renal. To be noted: 10 µM unless noted.

Each structure is given as a SMILES string. “And” between values parts separate entries of the source, which are not always exact repeats. Identical values can stand only once. The panel holds about 83,000 compounds, 20% with a hit somewhere; the sample as a whole holds those more often.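 Cells were grown in 96-well plates and exposed to the test compound at a single concentration for 48 hours; results are reported as percent growth, with values below 10 considered active.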 The source made the active and inactive calls.

On to `CN(C)CCOc1ccc2c(c1)C(=O)/C(=C\c1ncc([N+](=O)[O-])n1C)C2`, for which the growth in the test with SK-MEL-2 melanoma (10 µM unless noted) is -72.5% (active); in the test with EKVX NSCLC (10 µM unless noted), -18.9% (active); with SN12C renal (10 µM unless noted) it was 0.0262% (active); in the test on UO-31 renal (10 µM unless noted), -36.7% (active); in the test on TK-10 renal (10 µM unless noted), -9.94% (active); in the test with ACHN renal it was -31.9% (active). Further, the growth with CAKI-1 renal (10 µM unless noted) is -19.2% (active); with A498 renal (10 µM unless noted), -88% (active); with CCRF-CEM leukemia (10 µM unless noted) it was -61.1% (active); with MOLT-4 leukemia (10 µM unless noted) it was -32.1% (active).
As to `COc1cc(/C=C/C(C)=O)ccc1O`, the growth in the test on SK-MEL-2 melanoma (10 µM unless noted) is 105% (inactive); in the test with EKVX NSCLC (10 µM unless noted) it was 91.8% (inactive) and 112% (inactive); in the test on SN12C renal (10 µM unless noted), 98.1% (inactive) and 104% (inactive); with UO-31 renal (10 µM unless noted) it was 66% (inactive) and 88.4% (inactive); in the test with TK-10 renal (10 µM unless noted) it was 97.7% (inactive) and 142% (inactive); in the test with ACHN renal, 95.9% (inactive) and 95% (inactive). Moreover, the growth is 93.4% (inactive) and 115% (inactive) in the test with CAKI-1 renal (10 µM unless noted); 79.1% (inactive) and 116% (inactive) in the test on A498 renal (10 µM unless noted); 28.4% (inactive) and 78.1% (inactive) with CCRF-CEM leukemia (10 µM unless noted); 95.8% (inactive) and 87.2% (inactive) in the test with MOLT-4 leukemia (10 µM unless noted).
With `CCOC(=O)c1c(C)[nH]c(CO)c1C`, the growth in the test with SK-MEL-2 melanoma (10 µM unless noted) is 101% (inactive); with EKVX NSCLC (10 µM unless noted) it was 79.1% (inactive); in the test on SN12C renal (10 µM unless noted), 95.2% (inactive); with UO-31 renal (10 µM unless noted) it was 92.5% (inactive); in the test on TK-10 renal (10 µM unless noted), 106% (inactive); in the test with ACHN renal it was 107% (inactive). Besides, the growth was 101% (inactive) in the test on CAKI-1 renal (10 µM unless noted), 107% (inactive) with A498 renal (10 µM unless noted), 98.2% (inactive) with CCRF-CEM leukemia (10 µM unless noted) and 96.6% (inactive) in the test on MOLT-4 leukemia (10 µM unless noted).
In the case of `O=C(O)c1c(Cl)c(Cl)c(Cl)c(Cl)c1-c1c2cc(I)c(=O)c(I)c-2oc2c(I)c(O)c(I)cc12`, the growth is 110% (inactive) and 108% (inactive) and 73.8% (inactive) in the test on SK-MEL-2 melanoma (10 µM); -40.2% (active) with SK-MEL-2 melanoma (100 µM); 98.6% (inactive) and 98.8% (inactive) and 91.3% (inactive) in the test with EKVX NSCLC (10 µM); -19.9% (active) with EKVX NSCLC (100 µM); 99.1% (inactive) and 95.2% (inactive) and 98.3% (inactive) in the test on SN12C renal (10 µM); 2.38% (active) in the test with SN12C renal (100 µM). In addition, the growth in the test with UO-31 renal (10 µM) is 102% (inactive) and 72.9% (inactive) and 84% (inactive); in the test on UO-31 renal (100 µM), 49.8% (inactive); in the test on TK-10 renal (10 µM), 108% (inactive) and 116% (inactive) and 84.5% (inactive); in the test on TK-10 renal (100 µM), 36.6% (inactive); with CAKI-1 renal (10 µM) it was 107% (inactive) and 102% (inactive) and 90% (inactive); in the test with CAKI-1 renal (100 µM), 42.9% (inactive). The growth in the test on A498 renal (10 µM) was 300% (inactive) and 106% (inactive); in the test on A498 renal (100 µM), 37.1% (inactive); in the test with CCRF-CEM leukemia (10 µM) it was 104% (inactive) and 101% (inactive) and 51.4% (inactive); in the test with CCRF-CEM leukemia (100 µM) it was -30.2% (active); in the test on MOLT-4 leukemia (10 µM) it was 110% (inactive) and 106% (inactive) and 91.4% (inactive); in the test with MOLT-4 leukemia (100 µM), -50.2% (active).
`NC(N)=N/N=C/c1ccc([N+](=O)[O-])o1`: the growth is 83.4% (inactive) in the test with SK-MEL-2 melanoma (10 µM unless noted); 122% (inactive) in the test with EKVX NSCLC (10 µM unless noted); 86.6% (inactive) in the test on SN12C renal (10 µM unless noted); 88.8% (inactive) with UO-31 renal (10 µM unless noted); 115% (inactive) in the test with TK-10 renal (10 µM unless noted); 92.8% (inactive) in the test on ACHN renal. Further, the growth in the test on CAKI-1 renal (10 µM unless noted) was 106% (inactive); in the test on A498 renal (10 µM unless noted) it was 105% (inactive); in the test on CCRF-CEM leukemia (10 µM unless noted), 87.9% (inactive); in the test on MOLT-4 leukemia (10 µM unless noted), 103% (inactive).
For `O=C1c2cccnc2-c2nccc3c2c1nc1cc(Br)ccc13`, the growth in the test with SK-MEL-2 melanoma (10 µM unless noted) is 16.8% (inactive) and -59% (active); with EKVX NSCLC (10 µM unless noted), 32% (inactive) and -81.4% (active); in the test with SN12C renal (10 µM unless noted), 11.5% (inactive) and -70.9% (active); in the test on UO-31 renal (10 µM unless noted) it was -80% (active) and -93% (active); with TK-10 renal (10 µM unless noted), 44.5% (inactive) and -98.9% (active); with ACHN renal it was -72.9% (active) and -92.1% (active). Further, the growth is -49.6% (active) and -90.7% (active) in the test on CAKI-1 renal (10 µM unless noted); -52% (active) and -78.4% (active) in the test with A498 renal (10 µM unless noted); -26.3% (active) and -4.46% (active) in the test with CCRF-CEM leukemia (10 µM unless noted); -39.5% (active) and -31% (active) in the test with MOLT-4 leukemia (10 µM unless noted).
With `Cc1ccnc2c1ccc1c(C)ccnc12`, the growth in the test on SK-MEL-2 melanoma (10 µM unless noted) was 27.3% (inactive); in the test with EKVX NSCLC (10 µM unless noted), 22.2% (inactive); in the test with SN12C renal (10 µM unless noted), 15.6% (inactive); in the test with UO-31 renal (10 µM unless noted), -4.12% (active); with TK-10 renal (10 µM unless noted), 25.7% (inactive); with ACHN renal, 11.3% (inactive). In addition, the growth was 16% (inactive) in the test on CAKI-1 renal (10 µM unless noted), 19.5% (inactive) in the test on A498 renal (10 µM unless noted), 13.6% (inactive) in the test on CCRF-CEM leukemia (10 µM unless noted) and 3.4% (active) in the test with MOLT-4 leukemia (10 µM unless noted).
Regarding `CN1c2ccccc2C(C)(C)C12C=Cc1cc(O)ccc1O2` (centres undefined), the growth with SK-MEL-2 melanoma (10 µM unless noted) was 57.5% (inactive); in the test with EKVX NSCLC (10 µM unless noted) it was 105% (inactive); with SN12C renal (10 µM unless noted) it was 48.7% (inactive); in the test on UO-31 renal (10 µM unless noted), 60.6% (inactive); in the test on TK-10 renal (10 µM unless noted), 80.7% (inactive); in the test with ACHN renal, 73.3% (inactive). For the same molecule, the growth with CAKI-1 renal (10 µM unless noted) was 65.9% (inactive); in the test on A498 renal (10 µM unless noted) it was 26% (inactive); in the test with CCRF-CEM leukemia (10 µM unless noted), -16.8% (active); in the test on MOLT-4 leukemia (10 µM unless noted) it was -17.6% (active).
For the molecule `CN(C)c1ccc(N=Nc2cccc3ccccc23)cc1`, the growth in the test with SK-MEL-2 melanoma (10 µM unless noted) is 100% (inactive); in the test with EKVX NSCLC (10 µM unless noted) it was 71.7% (inactive); in the test with SN12C renal (10 µM unless noted) it was 92.9% (inactive); in the test on UO-31 renal (10 µM unless noted), 57.5% (inactive); in the test with TK-10 renal (10 µM unless noted) it was 80.9% (inactive); with ACHN renal it was 91.3% (inactive). The growth was 90.2% (inactive) in the test with CAKI-1 renal (10 µM unless noted), 85.3% (inactive) in the test with A498 renal (10 µM unless noted), 81.6% (inactive) with CCRF-CEM leukemia (10 µM unless noted) and 84.3% (inactive) in the test with MOLT-4 leukemia (10 µM unless noted).
Consider `CC(C)c1ccc2nc3ccc(C(=O)NCCN4CCN(c5ccccc5)CC4)cn3c(=O)c2c1`, for which the growth was 75.4% (inactive) with SK-MEL-2 melanoma (10 µM unless noted); 74.5% (inactive) in the test with EKVX NSCLC (10 µM unless noted); 69.9% (inactive) in the test on SN12C renal (10 µM unless noted); 50% (inactive) with UO-31 renal (10 µM unless noted); 93.9% (inactive) with TK-10 renal (10 µM unless noted); 72.1% (inactive) in the test with ACHN renal. In addition, the growth in the test with CAKI-1 renal (10 µM unless noted) is 63.4% (inactive); in the test with A498 renal (10 µM unless noted) it was 81.8% (inactive); in the test on CCRF-CEM leukemia (10 µM unless noted), 50.7% (inactive); in the test on MOLT-4 leukemia (10 µM unless noted), 38% (inactive).
Consider `O=C(Nc1c(Cl)cccc1Cl)Oc1cccc2cccnc12`, for which the growth with SK-MEL-2 melanoma (10 µM) was 79.8% (inactive); in the test with SK-MEL-2 melanoma (100 µM), 25.9% (inactive); in the test on EKVX NSCLC (10 µM unless noted), -9.97% [100 µM] (active); with SN12C renal (10 µM), 53.9% (inactive); in the test on SN12C renal (100 µM) it was 33.1% (inactive); in the test with UO-31 renal (10 µM), 17% (inactive). Also, the growth in the test on UO-31 renal (100 µM) is 6.51% (active); in the test with TK-10 renal (10 µM) it was 58.8% (inactive); with TK-10 renal (100 µM) it was 22.4% (inactive); in the test with CAKI-1 renal (10 µM), -9.81% (active); in the test on CAKI-1 renal (100 µM), 16.8% (inactive); with A498 renal (10 µM), 98.2% (inactive). Besides, the growth was 94.5% (inactive) with A498 renal (100 µM), 8.09% [100 µM] (active) in the test on CCRF-CEM leukemia (10 µM unless noted), 16.6% (inactive) with MOLT-4 leukemia (10 µM) and 8.36% (active) with MOLT-4 leukemia (100 µM).
